# This is one part of the list. No count for the full screen is at hand.
# Biological target: furin, P09958
# Assay: furin cleavage Z-score vs untreated control; higher = more cleavage, active = 3.5 or more, inactive = 1 or less, 8 variable residues between constant flanks
# Method: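 Multiplexed peptide-cDNA fusion cleavage assay. 8-mer variable peptides flanked by constant Cys-Ala (N-term) and Ala-Gly-Asn-Ala-Ser-Ala-Ser-Ala (C-term) and conjugated to a cDNA oligonucleotide were bead-immobilised via the N-terminus. They were treated with purified furin at a 1:10 enzyme:substrate ratio in 50 mM HEPES pH 7.5, 1 mM CaCl2, 100 mM NaCl for 7.5, 15 or 30 min. Released cDNA was counted by next-generation sequencing, and log counts versus no-furin controls were lowess-adjusted and converted to robust Z-scores.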
# Sequence of furin, P09958 (P09958 whole entry): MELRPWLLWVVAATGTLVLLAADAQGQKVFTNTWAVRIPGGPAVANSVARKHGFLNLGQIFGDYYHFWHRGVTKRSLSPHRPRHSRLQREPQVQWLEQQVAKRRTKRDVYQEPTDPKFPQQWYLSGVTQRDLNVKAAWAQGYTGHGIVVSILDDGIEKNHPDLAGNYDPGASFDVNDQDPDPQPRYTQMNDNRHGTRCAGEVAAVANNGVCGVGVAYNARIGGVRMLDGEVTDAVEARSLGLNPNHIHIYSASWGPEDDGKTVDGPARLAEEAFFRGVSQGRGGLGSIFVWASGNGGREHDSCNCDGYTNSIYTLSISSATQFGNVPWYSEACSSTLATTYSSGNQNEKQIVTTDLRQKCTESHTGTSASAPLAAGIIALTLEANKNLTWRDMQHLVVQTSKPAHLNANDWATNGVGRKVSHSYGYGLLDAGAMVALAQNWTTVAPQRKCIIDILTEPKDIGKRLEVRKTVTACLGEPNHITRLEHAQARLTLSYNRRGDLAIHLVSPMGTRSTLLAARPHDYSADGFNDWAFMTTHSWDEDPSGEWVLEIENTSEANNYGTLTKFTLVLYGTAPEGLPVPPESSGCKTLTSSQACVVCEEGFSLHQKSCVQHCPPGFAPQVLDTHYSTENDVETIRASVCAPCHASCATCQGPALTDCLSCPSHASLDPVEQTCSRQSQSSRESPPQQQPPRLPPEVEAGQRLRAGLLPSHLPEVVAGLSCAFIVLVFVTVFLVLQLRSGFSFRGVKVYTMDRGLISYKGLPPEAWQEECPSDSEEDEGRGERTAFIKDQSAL
Sequence,furin cleavage Z-score (7.5 min),furin cleavage Z-score (15 min),furin cleavage Z-score (30 min)
CADVCCSMSYAGNASASA [HC1991],-0.0698 (inactive),-0.573 (inactive),1.23
CATTDCSGSWAGNASASA [HC1871],-0.934 (inactive),-0.299 (inactive),-0.368 (inactive)
CAEWTTPCSGAGNASASA [HC1968],-0.833 (inactive),-0.0659 (inactive),0.694 (inactive)
CAVVCVSMSYAGNASASA [HC83],0.357 (inactive),0.79 (inactive),-0.758 (inactive)
CARKNRPAGAAGNASASA [FS-1729],-0.275 (inactive),-0.752 (inactive),-0.0808 (inactive)
CARRGRSGGAAGNASASA [FS-2227],-0.325 (inactive),-0.173 (inactive),-0.877 (inactive)
CASTPCSAALAGNASASA [HC2543],-1.2 (inactive),-0.501 (inactive),0.383 (inactive)
CARTKREAGAAGNASASA [FS-2189],10.6 (active),10.5 (active),7.02 (active)
CARRKRSAGAAGNASASA [FS-1779],11.3 (active),10.7 (active),8.77 (active)
CARNHRDAGAAGNASASA [FS-1756],1.3,0.109 (inactive),0.263 (inactive)
CARRKRKGSDAGNASASA [FS-2451],0.854 (inactive),2.01,1.02
CARRKRSAALAGNASASA [FS-2371],10.8 (active),11.7 (active),9.76 (active)
CARAQRSAGAAGNASASA [FS-1994],0.322 (inactive),0.0646 (inactive),1.56
CARRKRHDIAAGNASASA [FS-3053],9.56 (active),8.72 (active),8.78 (active)
CAMEVCSQHLAGNASASA [HC1710],0.136 (inactive),0.13 (inactive),-0.0969 (inactive)
CAMEECAQHLAGNASASA [HC21],-0.625 (inactive),-0.0837 (inactive),-0.768 (inactive)
CATLHGPTPLAGNASASA [HC969],0.77 (inactive),0.336 (inactive),-0.402 (inactive)
CARRKRRAPLAGNASASA [FS-2594],4.11 (active),6.31 (active),6.38 (active)
CARYARWAGAAGNASASA [FS-1808],3.25,3.55 (active),4.67 (active)
CARRKRHISVAGNASASA [FS-3262],5.85 (active),5.59 (active),7.18 (active)
CARYARKIEPAGNASASA [FS-2847],0.34 (inactive),1.98,2.59
CAEDEREISVAGNASASA [HC1292],0.521 (inactive),-0.358 (inactive),1.28

Sequence,furin cleavage Z-score (7.5 min),furin cleavage Z-score (15 min),furin cleavage Z-score (30 min)
CARYHRDAGAAGNASASA [FS-1809],1.33,1.22,0.229 (inactive)
CARRQRRVPGAGNASASA [FS-3060],0.752 (inactive),1.27,2.47
CAMEECQQHLAGNASASA [HC39],1.54,0.787 (inactive),2.55
CALALPQRAYAGNASASA [HC561],0.0304 (inactive),1.97,1.07
CAQVVTSTWVAGNASASA [HC2162],0.38 (inactive),0.0342 (inactive),0.112 (inactive)
CAEWVTSTWVAGNASASA [HC2168],0.00297 (inactive),0.984 (inactive),0.871 (inactive)
CAVVCCSISYAGNASASA [HC2044],0.197 (inactive),-0.41 (inactive),-0.348 (inactive)
CARKKREKKKAGNASASA [FS-2964],-0.433 (inactive),-0.316 (inactive),0.927 (inactive)
CARKKRATHSAGNASASA [FS-2562],11.5 (active),12.2 (active),9.97 (active)
CARKKRSTKKAGNASASA [FS-2270],5.56 (active),7.13 (active),6.85 (active)
CARKKRREEKAGNASASA [FS-1828],-0.326 (inactive),2.8,0.74 (inactive)
CARKKRYDRKAGNASASA [FS-2395],4.56 (active),7.7 (active),7.88 (active)
CARKKRADKKAGNASASA [FS-2961],5 (active),6.53 (active),5.44 (active)
CAMEECSQTLAGNASASA [HC1758],0.0304 (inactive),0.61 (inactive),0.799 (inactive)
CAVLNPSVAAAGNASASA [HC787],-0.311 (inactive),-0.0498 (inactive),-0.157 (inactive)
CAPLLLLLLAAGNASASA [HC558],-0.475 (inactive),-2.1 (inactive),0.488 (inactive)
CAQLGRPKRCAGNASASA [FS-1248],8.77 (active),10.3 (active),8.22 (active)
CAPKGRPKRAAGNASASA [FS-1047],11.3 (active),13.3 (active),9.54 (active)
CAILGGWVAAAGNASASA [HC1066],-0.934 (inactive),-0.574 (inactive),-1.27 (inactive)
CAPLKRFKRAAGNASASA [FS-699],12.2 (active),12 (active),9.3 (active)
CAREGNASRCAGNASASA [HC276],-0.0161 (inactive),-0.511 (inactive),-0.0787 (inactive)
CAQGTRFKRAAGNASASA [FS-847],11.1 (active),10.3 (active),8.39 (active)
